The source of these data is PubChem BioAssay.

Experiment [1] can be described thus: binders of probe aFSTL3 on microarray, primary screen, stem cell growth factor project, biochemical, small-molecule microarray, fluorescence 635/667 (AID 1064).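 Note: measures binding of the biotinylated anti-FSTL3 antibody to printed compounds.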 Conditions: higher = more signal.
Experiment [2] is described as follows: binders from COS7 lysate, DM2A8 probe, primary screen, torsin A project, cell lysate, small-molecule microarray, fluorescence 635/667 (AID 1065). The settings on record: higher = more signal, COS7 lysate expressing mutant human TOR1A.
Experiment [3] can be described thus: binders of probe aFGF2 on microarray, primary screen, stem cell growth factor project, biochemical, small-molecule microarray, fluorescence 635/667 (AID 1067).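 Note: measures binding of biotinylated aFGF2 protein to printed compounds on slides; z-score merges feature fluorescence and signal-to-noise across triplicate slides.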 The settings on record: higher = more signal.
Experiment [4] is described as follows: binders of probe aFGF10 on microarray, primary screen, stem cell growth factor project, biochemical, small-molecule microarray, fluorescence 635/667 (AID 1071).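 Note: score merges 667 nm spot intensity and signal to noise from triplicate slides.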 Conditions: higher = more signal.
The target of experiment [5] is Neurogenic locus notch homolog protein 2 (Homo sapiens) (UniProt Q04721). The experiment can be described thus: Notch2 binders on small-molecule microarrays, primary screen, biochemical, small-molecule microarray, 635 nm fluorescence, stem cell growth factors (AID 1073). Conditions: Notch2 binding, higher = more signal.
The target in experiment [6] is Pro-neuregulin-1, membrane-bound isoform (Homo sapiens) (UniProt Q02297). Kind of experiment: NRG1 binders on small-molecule microarrays, primary screen, psychiatric disease protein project, biochemical, small-molecule microarray, fluorescence 635/667 (AID 1075).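 Note: score combines 667 nm spot fluorescence with signal to noise.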 Conditions: NRG1 binding, 635 nm fluorescence, higher = more signal.
Experiment [7] relates to Neuregulin-1 EGF-like domain. Kind of experiment: binders of neuregulin-1 EGF-like domain, primary screen, biochemical, small-molecule microarray, 635 nm fluorescence (AID 1081).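 Note: binding of the protein to compounds printed on small-molecule microarray slides.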 The settings on record: small-molecule microarray binding, higher = more signal.
Experiment [8] is described as follows: FRG1 promoter luciferase signal modulators, primary screen, FRG1 inhibition for FSHD, cell-based, C2C12 myotubes, firefly/Renilla luciferase, luminescence (AID 1084). The settings on record: higher = more signal, called active from +8 up or from −8 down.
Experiment [9] in a line: binders of probe aFST on microarray, primary screen, stem cell growth factor project, biochemical, small-molecule microarray, fluorescence 635/667 (AID 1086).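 Note: score merges 667 nm fluorescence with signal-to-noise of each printed compound spot.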 The settings on record: higher = more signal.
Experiment [10] can be described thus: binders of probe aHhip on microarray, primary screen, stem cell growth factor project, biochemical, small-molecule microarray, fluorescence 635/667 (AID 1087).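 Note: score merges spot fluorescence at 667nm with spot signal to noise ratio.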 Conditions: higher = more signal.
In experiment [11] the test system is PRMT1 (protein arginine N-methyltransferase 1). The experiment can be described thus: PRMT1 binders on small-molecule microarrays, primary screen, biochemical, small-molecule microarray, 635 nm fluorescence (AID 1088).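 Note: binding of Prmt1 protein to compounds spotted on small-molecule microarray slides.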 The settings on record: small-molecule microarray binding, higher = more signal.
Experiment [12] is described as follows: yeast growth modulation, basal conditions, primary screen, YJM789 clinical isolate, OD600, 24 h (AID 1089).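 Note: growth of clinical yeast isolate S. cerevisiae YJM 789 seeded 1000 cells per well; test concentration not given here.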 The settings on record: S. cerevisiae YJM789 growth, higher = more signal, called active from +8 up or from −8 down.
A short description of experiment [13]: fission yeast growth modulation, primary screen, strain 972, OD600, 24 h, no modulator (AID 1090).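 Note: basal condition with compound alone and no growth modifier present; test concentration not given here.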 Conditions: S. pombe 972 growth, higher = more signal, called active from +8 up or from −8 down.
Experiment [14] in a line: S. cerevisiae growth modulation with rapamycin, primary screen, strain BY4716, OD600, 96 h (AID 1091). Note: test concentration not given here. Conditions: higher = more signal, called active from +8 up or from −8 down.
For experiment [15], the target named is Torsin-1A-interacting protein 2 (Homo sapiens) (UniProt Q8NFQ8). The experiment can be described thus: LULL1 binders on small-molecule microarray, primary screen, cell lysate, human LULL1 lysate, 635/667 nm fluorescence (AID 1092).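 Note: score merges per-feature 667 nm fluorescence with signal-to-noise.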 The settings on record: hLULL1 lysate binding, 635 nm fluorescence, higher = more signal.
Experiment [16] is described as follows: E. coli growth modulation, two-sided OD650, primary screen, E. coli filamentation project, strain DRC41, 24 h (AID 1093).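 Note: MC1000 strain lacking acrAB efflux and sulA so SOS filamentation is blocked; test concentration not given here.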 The settings on record: OD650, 24 h, higher = more signal, called active from +8 up or from −8 down.
Experiment [17] is described as follows: small-molecule microarray binders of probe aLefty2, primary screen, biochemical, biotinylated probe, 635/667 nm fluorescence (AID 1094).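 Note: score merges spot fluorescence near 667 nm with spot signal-to-noise ratio.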 Conditions: higher = more signal.
In experiment [18] the test system is Noggin (protein binding on small-molecule microarray). Kind of experiment: Noggin binders on small-molecule microarray, primary screen, biochemical, 635/667 nm fluorescence (AID 1095).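 Note: score merges 667 nm feature fluorescence with signal to noise over triplicate slides.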 Conditions: 635 nm fluorescence, higher = more signal.
Experiment [19] addresses Neurogenic locus notch homolog protein 3 (Homo sapiens) (UniProt Q9UM47). Kind of experiment: NOTCH3 binders on small-molecule microarray, primary screen, biochemical, 635/667 nm fluorescence (AID 1096). The settings on record: NOTCH3 binding, 635 nm fluorescence, higher = more signal.
A short description of experiment [20]: small-molecule microarray binders of probe aEGFR, primary screen, biochemical, biotinylated probe, 635/667 nm fluorescence (AID 1097).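 Note: probe is a biotinylated anti-EGFR antibody binding compounds printed on slides; score combines fluorescence near 667 nm and signal to noise of each spot.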 The settings on record: higher = more signal.

Activity calls are given as the source filed them.

Sequence of Neurogenic locus notch homolog protein 2 (Homo sapiens) (Q04721 whole entry, looked up, canonical isoform): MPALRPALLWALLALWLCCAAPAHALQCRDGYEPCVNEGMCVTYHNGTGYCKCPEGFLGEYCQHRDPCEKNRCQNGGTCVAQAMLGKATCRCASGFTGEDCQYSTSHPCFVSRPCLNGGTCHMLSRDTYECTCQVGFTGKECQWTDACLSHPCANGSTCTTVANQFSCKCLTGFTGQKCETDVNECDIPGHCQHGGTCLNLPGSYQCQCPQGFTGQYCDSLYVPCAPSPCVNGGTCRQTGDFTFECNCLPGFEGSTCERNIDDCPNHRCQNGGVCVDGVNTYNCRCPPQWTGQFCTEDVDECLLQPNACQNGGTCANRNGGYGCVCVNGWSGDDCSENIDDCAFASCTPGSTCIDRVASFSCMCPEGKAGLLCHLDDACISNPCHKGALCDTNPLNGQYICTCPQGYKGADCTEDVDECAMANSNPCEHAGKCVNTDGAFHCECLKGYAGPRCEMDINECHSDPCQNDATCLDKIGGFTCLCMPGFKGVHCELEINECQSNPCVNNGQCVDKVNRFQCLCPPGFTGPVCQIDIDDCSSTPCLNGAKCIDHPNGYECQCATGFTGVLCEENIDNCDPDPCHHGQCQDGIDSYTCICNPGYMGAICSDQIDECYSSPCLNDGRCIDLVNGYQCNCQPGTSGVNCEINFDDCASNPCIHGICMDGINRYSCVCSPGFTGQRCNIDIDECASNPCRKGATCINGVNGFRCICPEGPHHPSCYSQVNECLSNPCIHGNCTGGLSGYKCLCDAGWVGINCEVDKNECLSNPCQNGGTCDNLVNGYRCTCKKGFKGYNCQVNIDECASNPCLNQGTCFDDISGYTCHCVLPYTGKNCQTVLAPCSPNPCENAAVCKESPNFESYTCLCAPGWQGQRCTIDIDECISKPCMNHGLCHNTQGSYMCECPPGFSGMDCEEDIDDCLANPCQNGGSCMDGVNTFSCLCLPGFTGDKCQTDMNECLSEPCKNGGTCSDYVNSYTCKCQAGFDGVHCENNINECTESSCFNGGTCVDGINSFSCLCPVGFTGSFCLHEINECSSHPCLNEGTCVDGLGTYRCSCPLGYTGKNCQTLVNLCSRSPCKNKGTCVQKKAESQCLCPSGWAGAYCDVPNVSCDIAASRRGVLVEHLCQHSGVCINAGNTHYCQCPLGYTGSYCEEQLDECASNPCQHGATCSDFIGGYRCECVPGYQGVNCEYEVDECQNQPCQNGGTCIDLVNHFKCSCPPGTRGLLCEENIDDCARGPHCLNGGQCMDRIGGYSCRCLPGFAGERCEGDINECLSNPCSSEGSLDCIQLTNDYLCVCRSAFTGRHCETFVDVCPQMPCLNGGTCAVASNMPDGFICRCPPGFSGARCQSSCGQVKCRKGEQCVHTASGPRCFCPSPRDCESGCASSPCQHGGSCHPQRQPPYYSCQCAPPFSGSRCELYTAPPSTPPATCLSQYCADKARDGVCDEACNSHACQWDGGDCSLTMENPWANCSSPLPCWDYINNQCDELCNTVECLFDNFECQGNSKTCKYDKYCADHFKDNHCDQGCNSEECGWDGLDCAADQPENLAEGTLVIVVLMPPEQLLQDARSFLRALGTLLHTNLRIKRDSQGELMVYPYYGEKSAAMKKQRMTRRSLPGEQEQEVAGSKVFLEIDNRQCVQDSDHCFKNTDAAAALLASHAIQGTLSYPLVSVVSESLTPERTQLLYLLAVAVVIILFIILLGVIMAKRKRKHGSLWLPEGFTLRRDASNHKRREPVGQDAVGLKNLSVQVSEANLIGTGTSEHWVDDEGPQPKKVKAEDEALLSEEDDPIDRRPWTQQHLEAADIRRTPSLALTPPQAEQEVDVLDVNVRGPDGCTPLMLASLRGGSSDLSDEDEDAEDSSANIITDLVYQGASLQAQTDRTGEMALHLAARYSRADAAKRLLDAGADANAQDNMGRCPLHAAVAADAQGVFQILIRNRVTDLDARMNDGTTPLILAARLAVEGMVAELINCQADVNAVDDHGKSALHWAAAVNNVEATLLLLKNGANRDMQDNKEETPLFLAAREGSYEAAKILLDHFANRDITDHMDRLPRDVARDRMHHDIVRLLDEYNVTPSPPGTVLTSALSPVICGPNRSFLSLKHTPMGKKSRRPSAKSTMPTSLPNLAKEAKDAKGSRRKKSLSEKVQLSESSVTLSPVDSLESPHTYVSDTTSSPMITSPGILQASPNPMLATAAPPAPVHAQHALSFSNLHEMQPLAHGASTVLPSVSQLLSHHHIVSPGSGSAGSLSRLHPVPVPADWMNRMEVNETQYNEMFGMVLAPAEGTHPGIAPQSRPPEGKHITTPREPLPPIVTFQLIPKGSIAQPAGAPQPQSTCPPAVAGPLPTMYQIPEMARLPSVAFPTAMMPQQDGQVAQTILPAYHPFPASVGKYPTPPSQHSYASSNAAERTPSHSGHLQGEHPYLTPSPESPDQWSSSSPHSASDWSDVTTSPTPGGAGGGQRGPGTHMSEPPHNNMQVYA
Sequence of Neurogenic locus notch homolog protein 3 (Homo sapiens) (Q9UM47 whole entry, looked up): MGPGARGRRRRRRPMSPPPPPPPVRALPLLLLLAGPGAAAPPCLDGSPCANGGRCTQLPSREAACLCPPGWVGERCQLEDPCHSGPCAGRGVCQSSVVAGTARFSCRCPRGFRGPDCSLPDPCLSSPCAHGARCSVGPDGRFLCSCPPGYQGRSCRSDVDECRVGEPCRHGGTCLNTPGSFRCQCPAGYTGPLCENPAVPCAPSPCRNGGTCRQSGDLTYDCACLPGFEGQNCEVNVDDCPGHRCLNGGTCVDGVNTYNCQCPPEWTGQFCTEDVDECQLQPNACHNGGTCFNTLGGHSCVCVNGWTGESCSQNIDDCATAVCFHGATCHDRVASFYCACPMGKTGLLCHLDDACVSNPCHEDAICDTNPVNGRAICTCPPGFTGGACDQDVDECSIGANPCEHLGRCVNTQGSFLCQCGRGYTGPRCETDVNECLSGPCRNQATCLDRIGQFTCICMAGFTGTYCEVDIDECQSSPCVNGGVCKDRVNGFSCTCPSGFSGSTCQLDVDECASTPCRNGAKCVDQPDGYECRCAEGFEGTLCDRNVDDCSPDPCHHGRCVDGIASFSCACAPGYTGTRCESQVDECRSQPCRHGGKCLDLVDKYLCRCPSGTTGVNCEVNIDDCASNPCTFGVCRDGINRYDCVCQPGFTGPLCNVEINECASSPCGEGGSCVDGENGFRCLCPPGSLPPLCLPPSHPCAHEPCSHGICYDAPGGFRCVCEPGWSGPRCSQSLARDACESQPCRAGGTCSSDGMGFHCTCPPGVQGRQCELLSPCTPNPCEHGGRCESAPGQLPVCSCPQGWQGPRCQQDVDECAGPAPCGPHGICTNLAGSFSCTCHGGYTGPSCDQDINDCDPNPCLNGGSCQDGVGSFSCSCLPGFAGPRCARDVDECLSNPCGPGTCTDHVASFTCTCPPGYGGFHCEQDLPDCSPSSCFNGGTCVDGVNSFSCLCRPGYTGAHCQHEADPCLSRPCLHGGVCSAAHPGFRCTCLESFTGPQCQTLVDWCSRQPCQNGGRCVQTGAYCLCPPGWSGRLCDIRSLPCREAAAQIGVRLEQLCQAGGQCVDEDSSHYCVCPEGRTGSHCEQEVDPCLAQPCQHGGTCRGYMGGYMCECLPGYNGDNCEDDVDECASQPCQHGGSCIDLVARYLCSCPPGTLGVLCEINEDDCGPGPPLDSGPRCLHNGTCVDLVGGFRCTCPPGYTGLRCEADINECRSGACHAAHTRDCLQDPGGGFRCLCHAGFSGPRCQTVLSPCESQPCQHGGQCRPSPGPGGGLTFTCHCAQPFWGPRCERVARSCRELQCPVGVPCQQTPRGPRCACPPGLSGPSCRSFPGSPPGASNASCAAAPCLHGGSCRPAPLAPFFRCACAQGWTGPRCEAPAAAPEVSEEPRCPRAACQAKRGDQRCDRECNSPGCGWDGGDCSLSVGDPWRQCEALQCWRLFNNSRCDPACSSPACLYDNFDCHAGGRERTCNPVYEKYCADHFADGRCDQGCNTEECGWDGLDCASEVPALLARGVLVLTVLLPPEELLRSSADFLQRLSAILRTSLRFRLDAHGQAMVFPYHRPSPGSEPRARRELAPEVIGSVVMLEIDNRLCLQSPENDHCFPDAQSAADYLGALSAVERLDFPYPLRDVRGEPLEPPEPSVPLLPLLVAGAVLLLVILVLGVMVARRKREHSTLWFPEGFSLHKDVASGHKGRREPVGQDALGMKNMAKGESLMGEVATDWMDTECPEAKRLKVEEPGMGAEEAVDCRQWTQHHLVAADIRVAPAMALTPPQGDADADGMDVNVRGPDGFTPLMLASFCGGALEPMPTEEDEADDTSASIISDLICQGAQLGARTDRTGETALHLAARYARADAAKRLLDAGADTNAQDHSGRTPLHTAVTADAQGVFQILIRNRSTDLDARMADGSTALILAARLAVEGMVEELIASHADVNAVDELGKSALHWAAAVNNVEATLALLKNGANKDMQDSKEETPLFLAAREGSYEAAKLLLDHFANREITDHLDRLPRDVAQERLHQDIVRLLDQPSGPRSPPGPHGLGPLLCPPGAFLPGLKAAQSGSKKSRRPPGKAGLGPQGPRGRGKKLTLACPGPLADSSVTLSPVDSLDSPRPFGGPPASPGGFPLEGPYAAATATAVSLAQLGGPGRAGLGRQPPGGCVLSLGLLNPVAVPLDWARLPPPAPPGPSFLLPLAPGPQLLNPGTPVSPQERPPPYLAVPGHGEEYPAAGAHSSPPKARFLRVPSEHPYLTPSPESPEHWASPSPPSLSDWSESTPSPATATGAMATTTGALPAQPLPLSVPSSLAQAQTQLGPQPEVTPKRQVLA

As for `COc1ccc([Si](C)(C)[C@@H]2[C@@H](CCO)O[C@]3(C(=O)N(Cc4ccccc4)c4ccc(N5CCCCC5=O)cc43)[C@H]2C)cc1`, the composite z-score is -0.389 in [1]; 0.942 in experiment [2]; 0.0026 in [3]; 0.711 in experiment [4]; 1.06 in [5]; 0.965 in experiment [6]. Moreover, the composite z-score in experiment [7] was 1.15; in experiment [9] it was 0.566; in [10], -0.0645; in experiment [11], 1.56; in experiment [15], 2.06; in experiment [17], -0.0151. Moreover, the composite z-score is 0.901 in experiment [18], 1.11 in experiment [19] and -0.0828 in [20]. Besides, the z-score in experiment [8] was -4.38 (inactive); in experiment [12] it was 3.43 (inactive); in experiment [13], -0.536 (inactive); in [14], 4.86 (inactive); in [16] it was 2.63 (inactive).

`C#CCOC(=O)N[C@H](C=CCCCC)c1ccccc1`: the composite z-score turned out to be 0.209 in experiment [1]; 0.108 in experiment [2]; 0.0934 in [3]; 0.239 in experiment [4]; 1.33 in experiment [5]; 2.33 in experiment [6]. Further, the composite z-score in [7] was 1.31; in experiment [9], 0.129; in [10] it was 0.382; in [11], -0.893; in experiment [15], 2.96; in experiment [17], 0.148. For the same molecule, the values for the composite z-score in [18], in experiment [19] and in [20] were -0.373, -0.404 and 0.0082, respectively. In addition, the z-score in experiment [8] is -0.237 (inactive); in experiment [12], 0.126 (inactive); in experiment [13], -0.091 (inactive); in experiment [14] it was 0.0673 (inactive); in experiment [16] it was 0.392 (inactive).

`COC(=O)[C@]1(Cc2ccccc2N=[N+]=[N-])N=C(c2ccc(OCCCO)cc2)O[C@@H]1c1ccccc1`: the composite z-score in [1] is 1.3; in experiment [2], 0.517; in [3], 0.0132; in experiment [4], -0.152; in experiment [5] it was -0.0515; in experiment [6], 0.358. Also, the composite z-score stood at 0.929 in experiment [7]; 0.182 in [9]; 0.0291 in experiment [10]; 0.867 in experiment [11]; 2.21 in experiment [15]; 0.23 in [17]. Also, the composite z-score was -0.4 in experiment [18], -0.361 in experiment [19] and -0.136 in experiment [20]. For the same molecule, the z-score in [8] was -0.237 (inactive); in experiment [12], 0.537 (inactive); in experiment [13], -1.28 (inactive); in experiment [14] it was 21.8 (active); in experiment [16], 1.06 (inactive).

In the case of `C=C[C@@H](O)[C@H]1CC(c2ccccc2)=NO1`, the composite z-score in experiment [1] was -0.0317; in experiment [2], -0.1; in experiment [3], -0.0692; in experiment [4] it was -0.105; in experiment [5] it was -0.138; in experiment [6], -0.37. In addition, the composite z-score in experiment [7] is -0.262; in experiment [9], 0.266; in [10], 0.172; in experiment [11], -0.425; in experiment [15], -0.141; in experiment [17], -0.0339. The composite z-score in experiment [18] was -0.174; in experiment [19], -0.872; in [20], -0.0844. Also, the z-score in experiment [8] is 1.6 (inactive); in experiment [12], -0.347 (inactive); in [13], -0.954 (inactive); in experiment [14], -0.657 (inactive); in experiment [16], 1.13 (inactive).

`COC(=O)C(CC#Cc1ccc2c(c1)[C@]1(C(=O)N2)[C@H](c2ccccc2OCCO)N2[C@H](c3ccccc3)[C@H](c3ccccc3)OC(=O)[C@H]2[C@@H]1C(=O)Nc1nc2ccccc2s1)C(=O)OC`: the composite z-score was -0.214 in experiment [1]; 0.675 in experiment [2]; 0.0563 in experiment [3]; 0.605 in experiment [4]; 1.05 in experiment [5]; 1.47 in experiment [6]. Besides, the composite z-score is 1.26 in experiment [7]; 0.446 in [9]; 0.0329 in [10]; 1.52 in [11]; 2.93 in experiment [15]; -0.0699 in experiment [17]. In addition, the results for the composite z-score in [18], in experiment [19] and in experiment [20] were 1.24, 1.15 and -0.0688, respectively. Further, the z-score is 1.94 (inactive) in experiment [8]; 2.11 (inactive) in experiment [12]; 1.03 (inactive) in experiment [13]; 1.36 (inactive) in [14]; -0.724 (inactive) in [16].
